Measurements as given in PubChem BioAssay (EPA / NIEHS).
Calls of active or inactive are those of the source. The calls were made as follows: active = hit-call score of the fitted dose curve at least 0.9, where 1 is the maximum; inactive = score below 0.9.

Experiments:
Conditions in all cases: mRNA level, 48 h; actives raise or lower the signal
[1] = read-out: MicroRNA 122 (MIR122), gene 406906; assay: LTEA_HepaRG_MIR122: Life Technologies and Expression Analysis (LTEA) Assay for MicroRNA 122 (MIR122) using HepaRG (AID 2283516); also: the transcript read is the microRNA miR-122
In short: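 Differentiated human HepaRG cells in serum-free induction medium exposed 48 h to 8 half-log concentrations from 100 uM in 0.5% DMSO, duplicate. MIR122 quantified by Fluidigm TaqMan qRT-PCR, normalised to ACTB, GAPDH, POLR2A; fold change fitted bidirectionally versus DMSO.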

[2] = read-out: matrix metalloproteinase-10 (MMP10), MMP10 (gene 4319); assay: LTEA_HepaRG_MMP10: Life Technologies and Expression Analysis (LTEA) Assay for matrix metalloproteinase-10 (MMP10) using HepaRG (AID 2283517)
In short: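 Gain or loss of MMP10 mRNA is fitted relative to the 0.5% DMSO vehicle. The human hepatic line HepaRG receives a 48-hour serum-free exposure, in duplicate, with a maximum concentration of 100 uM.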

MYC, MYC (gene 4609) = assay: LTEA_HepaRG_MYC: Life Technologies and Expression Analysis (LTEA) Assay for MYC using HepaRG (AID 2283518)
In short: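 Differentiated human HepaRG cells, plated 48 h then switched to serum-free induction medium, were exposed in duplicate for 48 h to 8-point half-log series up to 100 uM in 0.5% DMSO. MYC mRNA measured by qRT-PCR, normalized to ACTB/GAPDH/POLR2A.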

[3] = read-out: matrix metalloproteinase-3 (MMP3), MMP3 (gene 4314); assay: LTEA_HepaRG_MMP3: Life Technologies and Expression Analysis (LTEA) Assay for matrix metalloproteinase-3 (MMP3) using HepaRG (AID 2283519)
In short: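 HepaRG, human; 48 h dosing, 8 conc. (max 100 uM, half-log), duplicate, 0.5% DMSO. Readout: MMP3 transcript by Fluidigm TaqMan qRT-PCR, ACTB/GAPDH/POLR2A-normalised. Gain or loss fitted vs DMSO.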

[4] = read-out: Paternally Expressed 10 (PEG10), PEG10 (gene 23089); assay: LTEA_HepaRG_PEG10: Life Technologies and Expression Analysis (LTEA) Assay for Paternally Expressed 10 (PEG10) using HepaRG (AID 2283520)
In short: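 Differentiated HepaRG cells exposed 48 h in serum-free induction medium to eight half-log concentrations topping at 100 uM, 0.5% DMSO, in duplicate. PEG10 mRNA quantified by TaqMan qRT-PCR, normalized to ACTB, GAPDH and POLR2A; bidirectional fit versus DMSO.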

[5] = read-out: Nuclear factor NF-kappa-B p105 subunit (Homo sapiens) (UniProt P19838); assay: LTEA_HepaRG_NFKB1: Life Technologies and Expression Analysis (LTEA) Assay for Nuclear Factor Kappa B Subunit 1 (NFKB1) using HepaRG (AID 2283521)
In short: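 Differentiated human HepaRG cells were exposed for 48 h in serum-free induction medium to eight concentrations (top 100 uM, half-log steps, 0.5% DMSO), in duplicate. NFKB1 mRNA was measured by TaqMan qRT-PCR, normalized to ACTB/GAPDH/POLR2A, and fitted bidirectionally against DMSO.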

[6] = read-out: Protein phosphatase 2A (PPP2R4), PTPA (gene 5524); assay: LTEA_HepaRG_PPP2R4: Life Technologies and Expression Analysis (LTEA) Assay for Protein phosphatase 2A (PPP2R4) using HepaRG (AID 2283522)
In short: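 Differentiated human HepaRG cells in serum-free induction medium were exposed 48 h to 8 concentrations (top 100 µM, half-log steps, duplicate) in 0.5% DMSO. PPP2R4 mRNA was measured by TaqMan qRT-PCR, normalised to ACTB, GAPDH and POLR2A, and fitted bidirectionally versus DMSO.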

[7] = read-out: Phosphatase and tensin (PTEN), PTEN (gene 5728); assay: LTEA_HepaRG_PTEN: Life Technologies and Expression Analysis (LTEA) Assay for Phosphatase and tensin (PTEN) using HepaRG (AID 2283523)
In short: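 Read-out is PTEN transcript level by multiplexed TaqMan qRT-PCR after 48 h chemical treatment of human HepaRG cultures in serum-free induction medium. Concentrations spanned 100 uM downward in half-log steps, 0.5% DMSO throughout; activity fitted in both directions against vehicle.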

[8] = read-out: solute carrier (SLC22A1), SLC22A1 (gene 6580); assay: LTEA_HepaRG_SLC22A1: Life Technologies and Expression Analysis (LTEA) Assay for solute carrier (SLC22A1) using HepaRG (AID 2283524)
In short: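 HepaRG (human liver line), 48 h dosing in serum-free induction medium; 8 conc., half-log down from 100 uM, 0.5% DMSO vehicle, duplicates. Endpoint: SLC22A1 mRNA, qRT-PCR, housekeeping-normalized; gain/loss fit vs DMSO.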

[9] = read-out: Pyruvate Dehydrogenase Kinase 4 (PDK4), PDK4 (gene 5166); assay: LTEA_HepaRG_PDK4: Life Technologies and Expression Analysis (LTEA) Assay for Pyruvate Dehydrogenase Kinase 4 (PDK4) using HepaRG (AID 2283525)
In short: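 In this multiplexed human HepaRG expression assay, cells are treated 48 h with test chemicals across an eight-point range starting at 100 uM. PDK4 mRNA changes, normalized to ACTB/GAPDH/POLR2A, are fitted in both directions relative to vehicle.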

Measured: AC50

Sequence of Nuclear factor NF-kappa-B p105 subunit (Homo sapiens) (P19838 whole entry, looked up): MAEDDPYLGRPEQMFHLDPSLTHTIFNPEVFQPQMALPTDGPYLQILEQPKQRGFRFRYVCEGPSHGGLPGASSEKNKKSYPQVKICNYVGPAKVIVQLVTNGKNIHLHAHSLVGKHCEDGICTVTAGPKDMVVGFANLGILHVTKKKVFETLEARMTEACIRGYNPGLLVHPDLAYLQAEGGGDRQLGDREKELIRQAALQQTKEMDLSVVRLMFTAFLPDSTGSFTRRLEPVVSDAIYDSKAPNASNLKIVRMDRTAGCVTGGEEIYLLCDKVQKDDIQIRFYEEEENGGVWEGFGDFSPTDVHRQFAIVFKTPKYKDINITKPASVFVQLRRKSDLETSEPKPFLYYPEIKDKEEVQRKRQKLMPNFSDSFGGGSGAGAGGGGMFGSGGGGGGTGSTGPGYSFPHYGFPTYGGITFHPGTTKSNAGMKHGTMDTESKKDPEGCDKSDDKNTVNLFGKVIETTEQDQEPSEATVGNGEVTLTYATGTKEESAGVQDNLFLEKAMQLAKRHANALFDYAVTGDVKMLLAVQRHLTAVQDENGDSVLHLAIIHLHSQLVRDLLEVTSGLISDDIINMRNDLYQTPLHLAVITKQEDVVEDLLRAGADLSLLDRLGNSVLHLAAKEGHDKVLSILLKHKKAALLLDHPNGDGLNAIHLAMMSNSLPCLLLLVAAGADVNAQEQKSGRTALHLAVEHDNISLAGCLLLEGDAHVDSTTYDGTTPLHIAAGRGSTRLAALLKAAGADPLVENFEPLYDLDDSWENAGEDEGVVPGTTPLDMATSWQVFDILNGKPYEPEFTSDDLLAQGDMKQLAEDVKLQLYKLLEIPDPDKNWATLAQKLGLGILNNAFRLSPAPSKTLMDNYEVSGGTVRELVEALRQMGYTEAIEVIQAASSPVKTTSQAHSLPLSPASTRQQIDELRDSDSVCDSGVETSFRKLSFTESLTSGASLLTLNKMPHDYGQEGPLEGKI

[As]#[In]
inactive: all assays above

c1ccc2c(c1)oc1ccccc12
inactive: all assays above

c1ccc(N=Nc2ccccc2)cc1
inactive: all assays above

Brc1ccc(Oc2ccccc2)cc1
inactive: all assays above

ClC1=C(Cl)C2(Cl)C3C(Cl)C=CC3C1(Cl)C2(Cl)Cl (stereo unspecified)
active: MYC, MYC (gene 4609) 37.1 µM | [9] 50 µM
inactive: all other assays above

CCCCOC(=O)c1ccccc1C(=O)OCc1ccccc1
active: [6] 0.349 µM
inactive: all other assays above

CCN(CC)CCO
inactive: all assays above

CC(C)(C)OOC(=O)c1ccccc1
inactive: all assays above

CCCCC(CC)COC(=O)c1ccc(C(=O)OCC(CC)CCCC)c(C(=O)OCC(CC)CCCC)c1 (stereo unspecified)
inactive: all assays above

O=C(Nc1ccccc1)c1ccccc1I
active: [1] 50 µM | MYC, MYC (gene 4609) 41.6 µM | [4] 31.2 µM | [8] 31.1 µM | [9] 9.92 µM
inactive: [2] | [3] | [5] | [6] | [7]

CCCCCCCCn1sccc1=O
active: [1] 82.3 µM | [2] 76.6 µM | [4] 52 µM | [8] 78.4 µM | [9] 34.4 µM
inactive: all other assays above

Cc1ccc(N)cc1
inactive: all assays above

Clc1ccc(C(c2ccc(Cl)cc2)C(Cl)(Cl)Cl)cc1
inactive: all assays above

C=CCc1ccc2c(c1)OCO2
inactive: all assays above

CCC(C)c1ccc(O)cc1 (stereo unspecified)
inactive: all assays above

Cc1cc(N=Nc2ccccc2C)ccc1N
active: [1] 3.67 µM | MYC, MYC (gene 4609) 5.49 µM | [3] 12.2 µM | [4] 4.04 µM | [6] 2.35 µM | [7] 4.12 µM | [8] 4.83 µM | [9] 2.39 µM
inactive: [2] | [5]

Cc1ccc(N)c(N)c1
inactive: all assays above

Clc1ccccc1Cl
inactive: all assays above

CC(C)N(Cc1ccccc1)C(=O)C(C)(C)C
active: [4] 28.8 µM
inactive: all other assays above

O=Cc1ccco1
inactive: all assays above

CN(C)c1ccc(C(=O)c2ccc(N(C)C)cc2)cc1
active: [4] 22.3 µM | [8] 50 µM | [9] 25.8 µM
inactive: all other assays above

CCC12COCN1COC2
inactive: all assays above

O=[N+]([O-])c1ccc(Oc2ccc(Cl)cc2Cl)cc1
active: MYC, MYC (gene 4609) 32.8 µM | [4] 50 µM | [9] 11.3 µM
inactive: all other assays above

Nc1ccc(Cl)cc1N
active: [1] 21 µM | MYC, MYC (gene 4609) 13.4 µM | [3] 30.1 µM | [4] 14.2 µM | [5] 12.5 µM | [6] 26.3 µM | [7] 32.6 µM | [8] 18.9 µM
inactive: [2] | [9]

Cn1cc(-c2ccccc2)c(=O)c(-c2cccc(C(F)(F)F)c2)c1
active: [4] 23.5 µM | [9] 50 µM
inactive: all other assays above

N#CC(Br)(Br)C(N)=O
inactive: all assays above

C1=Cc2cccc3cccc1c23
inactive: all assays above

Oc1ccc2ccc3cccc4ccc1c2c34
inactive: all assays above

O=[N+]([O-])C(Br)(CO)CO
not listed: MYC, MYC (gene 4609)
inactive: all other assays above

CCOC(=O)[C@]1(c2ccccc2)Oc2ccccc2[C@@H]1N
active: [2] 92.9 µM | [3] 72.8 µM | [4] 62.5 µM | [8] 84.2 µM | [9] 71.2 µM
inactive: [1] | [5] | [6] | [7]

Cc1ccc(N=C=O)cc1N=C=O
inactive: [3] | [5] | [6] | [7]
active: [1] 50 µM | [2] 27 µM | MYC, MYC (gene 4609) 19.3 µM | [4] 12.4 µM | [8] 30.6 µM | [9] 19.6 µM

CCOc1cccc(C2(N3CCN(c4ccccc4)CC3)CCC(C)CC2)c1 (stereo unspecified)
active: [3] 89.9 µM
not listed: [5]
inactive: all other assays above

O=C(N[C@H](c1ccccc1)[C@@H]1CN2CCC1CC2)c1c(Cl)ccc(C(F)(F)F)c1Cl
active: [1] 46.2 µM | [2] 69.4 µM | [3] 73.6 µM | [4] 26.8 µM | [5] 71.5 µM | [6] 75.3 µM | [7] 77.8 µM | [8] 72.1 µM
inactive: [9]

c1ccc(NNc2ccccc2)cc1
not listed: MYC, MYC (gene 4609)
inactive: all other assays above

CC(O)CCO (stereo unspecified)
not listed: MYC, MYC (gene 4609)
inactive: all other assays above

Nc1ccc(Oc2ccc(N)cc2)cc1
inactive: all assays above

COP(=S)(OC)SCN1C(=O)c2ccccc2C1=O
not listed: MYC, MYC (gene 4609)
inactive: all other assays above

Cc1ccc([N+](=O)[O-])cc1
active: [4] 11.3 µM
not listed: [5]
inactive: all other assays above

O=P(OCCCl)(OCCCl)OCCCl
active: [3] 67.3 µM | [6] 50 µM
not listed: [5]
inactive: all other assays above
